Test results: PubChem BioAssay (NCI)
Compounds without any hit were thinned out: in the full panel of roughly 83,000, 20% have a hit.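 Plates (96-well) were seeded with cells, treated with compound at one concentration, and incubated for 48 hours before percent growth was determined.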 A number with no mark means an inactive call. The source made the active and inactive calls. The calls were made as follows: active = growth percent below 10; inactive = the rest.

How the values were obtained:
Experiment in all cases: NCI-60 one-dose screen, 48 h (100 = growth as untreated, 0 = no growth, -100 = all killed)
Details in all cases: 10 µM unless noted
T-47D breast = tested on: T-47D breast
MDA-MB-435 melanoma = tested on: MDA-MB-435 melanoma
SW-620 colon = tested on: SW-620 colon
MCF7 breast = tested on: MCF7 breast
HCT-116 colon = tested on: HCT-116 colon
HCC-2998 colon = tested on: HCC-2998 colon
KM12 colon = tested on: KM12 colon

Compound	growth (T-47D breast)	growth (MDA-MB-435 melanoma)	growth (SW-620 colon)	growth (MCF7 breast)	growth (HCT-116 colon)	growth (HCC-2998 colon)	growth (KM12 colon)
O=C1COc2ccccc2C(=O)N1CCCCNc1ccccc1	73.3%	98.1%	92.3%	82.8%	77.4%	94.5%	79.9%
COc1cc(-c2nc3ccccc3s2)ccc1OCc1nc2n(n1)S(=O)(=O)c1ccccc1N2c1ccccc1	101%	107%	102%	105%	99.5%	129%	101%
Cc1cc2nc(-c3c(N)ncc(C#N)c3-c3ccc(Cl)cc3)[nH]c2cc1C	68.8%	58%	76.6%	58.5%	34.8%	65.4%	52.9%
COc1ccc(-c2c(C#N)cnc(N)c2-c2nc3cc(C)c(C)cc3[nH]2)cc1	71.7%	-5.12% (active)	38.4%	50.9%	20.7%	1.45% (active)	17.2%
CCN(CC)CCN1C(=O)c2c(c3c4ccccc4[nH]c3c3[nH]c4ccccc4c23)C1=O	81.8%	95.6%	46.9%	62%	67%	53.1%	85.2%
Cc1cccc(NCS(=O)(=O)O)c1	94.1%	108%	101%	95.1%	102%	96.9%	112%
CCNc1cc(S(=O)(=O)O)ccc1C	90%	107%	104%	98.6%	98.3%	103%	107%
O=S1(=O)N(CCNc2nccc(-c3c(-c4cccc(O)c4)nc4sccn34)n2)CCN1Cc1ccccc1	50.8%	45.9%	74.4%	59.5%	45.9%	109%	47.6%
Cc1cc[n+](CCCC[n+]2ccc(C)cc2)cc1	105%	102%	103%	96.3%	100%	103%	90.5%
CC(C)CCC[C@@H](C)[C@H]1CC[C@H]2[C@@H]3CC=C4N(c5ccccc5)C(=O)CC[C@]4(C)[C@H]3CC[C@]12C	95%	100%	99.8%	89.5%	99.2%	102%	105%
O=S(=O)(CCN1CCOCC1)Nc1cncc(-c2ccc3ncnc(Nc4ccc(F)c(Cl)c4)c3c2)c1	-17.9% (active)	87.2%	90.2%	47.3%	56.1%	74.4%	95.9%
Fc1cccc(F)c1C#Cc1ccc2cccnc2c1	22.3%	107%	90.5%	14.8%	74.6%	68.6%	79.1%
Oc1ccccc1/C=N/c1ccccn1	95.9%	122%	107%	97.7%	103%	-94.1% (active)	113%
O=C(C[n+]1cccc(Br)c1)c1ccc2c(c1)CCCC2	91.6%	100%	103%	90.4%	88.2%	103%	108%
CCOC(=O)C1CSC(C)(C(=O)OCC)N1 (centres undefined)	99.8%	103%	104%	93.4%	96.6%	101%	107%
COc1ccc(N)c(S)c1	89.5%	106%	93.6%	94.4%	92.5%	103%	105%
COc1cc2ncnc(Oc3ccc(NC(=O)Nc4ccc(C5(C#N)CCCC5)cc4)c4ccccc34)c2cc1OC	64.3%	43.4%	53.9%	55.2%	30.8%	107%	43.7%
CCC1(C(N)=O)CC2C=CC1CC2 (centres undefined)	101%	121%	108%	98%	107%	-100% (active)	117%
CSc1nc(N)nc2c1ncn2C	90.3%	102%	101%	96.7%	92.1%	99.8%	95.6%
COc1ccc(/C(=C/c2cc(OC)c(OC)c(OC)c2)[N+](=O)[O-])cc1	6.27% (active)	7.21% (active)	-31% (active)	1.7% (active)	11.8%	91.5%	15.5%
CN(C)c1ccc(/C=c2\s/c(=C\C(=O)C(C)(C)C)[nH]c2=O)cc1	81.4%	89.3%	101%	86.7%	91.2%	107%	81.9%
COc1ccc(OCC(O)CN2CCN(c3ccc(Cl)cc3)CC2)cc1 (centres undefined)	78%	106%	101%	89.2%	91.5%	-94.4% (active)	98.9%
Cc1cccc(CC(=O)c2ccccc2)n1	94.2%	99%	91.3%	92%	90.5%	94.6%	88.1%
O=C(Nc1ccc(Cl)c(Cl)c1)Nc1ccc(Cl)c([N+](=O)[O-])c1	-2.12% (active)	7.8% (active)	9.66% (active)	0.367% (active)	1.83% (active)	2.28% (active)	2.33% (active)
C=CCOc1ccc(/C(Cl)=N/N=C(\Cl)c2cc(OC)c(OC)c(OC)c2)cc1	47.6%	80.6%	68.3%	42.8%	70.2%	75.6%	67.9%
Oc1ccc(Cl)cc1Sc1cc(Cl)ccc1O	75.8%	–	103%	91.3%	86.9%	106%	106%
O=C(Nc1ccc(-n2cc(-c3ccncc3)c(-c3ccc(O)c(Cl)c3)n2)cc1)c1cc(Cl)cc(Cl)c1	49.3%	21.5%	–	33.3%	17.6%	39.3%	24.3%
Cc1cccc[n+]1CCC[n+]1ccccc1C	85.6%	102%	107%	96.5%	86.1%	107%	100%
